From PubChem BioAssay (Tox21) come the findings set out here.

Structures are written as SMILES. Records with an inconclusive call do not appear. A call without a number means that no potency is given here. Activity calls are given as the source filed them. The call rests on the fitted dose curve; in most records, active means well fitted activation curve with a large enough effect in the repeat runs; inconclusive means weak or mixed curves; inactive means flat fitted curve, though single readings scatter.
Potency means the concentration at half of the fitted maximal effect.

The assay in a line: A CellTox Green Cytotoxicity Assay to monitor cytotoxicity in HepG2 cells - 16 hour (AID 1224876). Further: nearly all actives have a fitted effect of over 45% in size. Particulars: CellTox Green fluorescence; series mostly up to 76.8 µM. The gist of the method: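 First, HepG2 cells (600/well) mixed with reagent were plated; second, after 5 h at 37 C they received compounds via pintool; third, fluorescence was measured at 0 h through 40 h at 8 h intervals.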
In the case of `O=C(O)C[C@H](NC(=O)OCc1ccccc1)C(=O)O`, the Potency entry was “inactive”.

As for `CCCCCCCCCI`, the Potency entry is “inactive”.

For the compound `O=C=Nc1ccc(Cl)c(Cl)c1`, the Potency result is “inactive”.

On to `O=C1C(=O)c2ccccc2C(O)=C1C1CCC(c2ccc(Cl)cc2)CC1` (centres undefined), for which the Potency result is “inactive”.

In the case of `C[C@@H](O)[C@H]1C(=O)N2C(C(=O)O)=C([C@H]3CCCO3)S[C@H]12`, the Potency entry was “inactive”.

As for `c1ccc(C[n+]2cccc3ccccc32)cc1`, the Potency entry was “inactive”.

Consider `CC(C)C=O`, for which the Potency entry is “inactive”.

On to `CCC1(CO)COCOC1`, for which the Potency entry was “inactive”.

For the compound `Cc1cscn1`, the Potency entry was “inactive”.

Turning to `C[C@H]1C[C@H](O)c2ccsc2S1(=O)=O`, the Potency entry is “inactive”.

For `O=C(/C=C/c1ccccc1)OCCc1ccccc1`, the Potency entry is “inactive”.

As for `CC1(C)[C@H](C(=O)O)N2C(=O)C[C@H]2S1(=O)=O`, the Potency entry is “inactive”.

As for `CC=C(Cl)Cl`, the Potency entry is “inactive”.

For the compound `COC(=O)[C@H]1[C@H]2C[C@@H]3c4[nH]c5cc(OC)ccc5c4CCN3C[C@H]2C[C@@H](OC(=O)/C=C/c2ccc(O)c(OC)c2)[C@@H]1OC`, the Potency was 23.9 µM (active).

Turning to `NCCNCCO`, the Potency entry is “inactive”.

For the compound `N#CCc1ccc(Cl)cc1Cl`, the Potency entry was “inactive”.

On to `CCCCC(CC)CN` (centres undefined), for which the Potency entry is “inactive”.

For `C[C@@]12CCC[C@H]1[C@@H]1CC[C@H]3C[C@@H](O)CC[C@]3(C)[C@H]1CC2`, the Potency result was “inactive”.

As for `C[C@]1(Cn2ccnn2)[C@H](C(=O)O)N2C(=O)C[C@H]2S1(=O)=O`, the Potency result was “inactive”.

With `Cc1ccccc1N=C(N)Nc1ccccc1C`, the Potency result is “inactive”.

`NC(=O)c1ccncc1`: the Potency entry was “inactive”.

Consider `CCCCN(CCN(CCCC)C(=O)N1CCOCC1)C(=O)N1CCOCC1`, for which the Potency result is “inactive”.

In the case of `O=C1CCCCCCCCCCOCCCCO1`, the Potency entry is “inactive”.

On to `C=C(C)C(=O)OCCOCCOC(=O)C(=C)C`, for which the Potency entry was “inactive”.
